# Results as given in PubChem BioAssay.
# Values joined by “and” are separate entries in the source; they are usually repeats but may differ in a detail not shown here. Identical values can stand only once. Inconclusive results are not listed. Some compounds were tested as several samples or in several runs, with calls that do not always agree. Active and inactive are the calls of the source. Unless noted, the limit is not given here; nearly all actives have AC50 up to about 26 µM.
# Tests used:
# [1] = molecular target: ATP-dependent translocase ABCB1 (Homo sapiens) (UniProt P08183); test: P-glycoprotein substrate transport blockade – cell-based (AID 377; in the data active = fluorescence slope change above about 50%); details: MDR1-expressing cells, fluorescent substrate accumulation slope; stronger effect = higher value; concentration not given here
# [2] = test system: Neuropilin-2 / VEGF-C interaction (human); test: small molecules blocking Neuropilin-2/VEGF-C interaction – biochemical, microplate binding format, z-score (AID 743281; call rule not given here); details: microplate NRP2/VEGF-C binding assay; stronger effect = lower value
# [3] = GFP-Q80 aggregate reduction, neuronal-like cells, cell-based, NGF-treated PC12, GFPQ80 (AID 1614); details: PC12 NGF-treated GFP-polyQ80 inclusion reduction;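 also: lower means fewer inclusions and 0 means no inclusions at all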
# [4] = viability loss in pontine glioma line – cell-based, SU-DIPG-XIII, MIPE4.0, CellTiter-Glo, qHTS, dose response (AID 1347061; cut-off not given, nearly all actives have AC50 up to about 37 µM;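 also: cells exposed to compound for 48 hours before readout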); details: CellTiter-Glo ATP luminescence
# [5] = viability loss in pontine glioma line – cell-based, JHH-DIPG-1, MIPE4.0, CellTiter-Glo, qHTS, dose response (AID 1347062; cut-off not given, nearly all actives have AC50 up to about 27 µM;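 as to AC50: cells exposed to compound for two days before readout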); details: JHH-DIPG-1 viability, CellTiter-Glo ATP luminescence
# [6] = viability loss in pontine glioma line – cell-based, SU-DIPG-IV, MIPE4.0, CellTiter-Glo, qHTS, dose response (AID 1347063; cut-off not given, nearly all actives have AC50 up to about 30 µM;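 also: compound exposure lasted 48 hours before the viability readout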); details: CellTiter-Glo ATP luminescence
# [7] = growth inhibition of DIPG cells – cell-based, MIPE4.0 library, CellTiter-Glo luminescence, qHTS (AID 1347066; cut-off not given, nearly all actives have AC50 up to about 30 µM;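 also: cells exposed to compound for 48 hours before readout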); details: SU-DIPG-VI viability, CellTiter-Glo ATP luminescence
# [8] = viability loss in pontine glioma line – cell-based, SU-DIPG-XVII, MIPE5.0, CellTiter-Glo, qHTS, dose response (AID 1347060); details: CellTiter-Glo ATP luminescence;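 as to AC50: cells exposed to compound for 48 hours before viability readout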
# [9] = viability loss in pontine glioma line – cell-based, SU-DIPG-XIII, MIPE5.0, CellTiter-Glo, qHTS, dose response (AID 1347064; cut-off not given, nearly all actives have AC50 up to about 23 µM); details: CellTiter-Glo ATP luminescence
# [10] = viability loss in pontine glioma line – cell-based, SU-DIPG-XXV, MIPE5.0, CellTiter-Glo, qHTS, dose response (AID 1347065); details: CellTiter-Glo ATP luminescence;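 also: cells exposed to compound for 48 hours before ATP readout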
# [11] = JHH-DIPG-1 glioma cell viability, MIPE5.0 library, CellTiter-Glo luminescence, qHTS (AID 1347067); details: JHH-DIPG-1 glioma viability, CellTiter-Glo ATP luminescence;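 also: cells exposed to compound for 48 hours before readout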
# [12] = growth inhibition of DIPG cells – cell-based, MIPE5.0 library, qHTS (AID 1347068; cut-off not given, nearly all actives have IC50 up to about 30 µM); details: SU-DIPG-XXV viability
# [13] = compounds altering circadian rhythm period length – cell-based, LOPAC library, luminescence reporter (AID 2774; call rule not given here;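 also: values are relative to mean of DMSO wells on each plate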); details: circadian reporter cells, at 7 µM, actives lie on both sides
# [14] = test system: Hepatitis C virus NS3 helicase; test: blockers of NS3h binding to ssDNA – biochemical, fluorescence polarization, LOPAC1280 library, primary screen (AID 687035; in the data active = inhibition above about 37%); details: Purified HCV NS3 helicase, Cy5-dT15 ssDNA binding fluorescence polarization; stronger effect = higher value; concentration not given here
# [15] = compounds altering Cy5-DNA-NS3h complex signal – biochemical, LOPAC1280, artefact control for HCV NS3 helicase inhibitor project (AID 687037; call rule not given here); details: Cy5-DNA-NS3h complex fluorescence interference counterscreen
# [16] = growth inhibition, single agent or in combination, cell-based, chromothripsis tumors, cisplatin or BGB combos (AID 1671449; in the data active = inhibition above about 80%;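 also: cells exposed for 96 hours; 0% = vehicle DMSO and 100% = killing by high DMSO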); details: LFS_MB_P medulloblastoma cells
# [17] = growth inhibition, single agent and combos, cell-based, chromothripsis tumors, cisplatin or BGB combos (AID 1671450; in the data active = inhibition above about 80%;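 also: cells exposed to compound for four days; 0% = vehicle DMSO and 100% = cell killing by high DMSO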); details: HDN33 neuroblastoma cells, stronger effect = higher value
# [18] = growth inhibition, single agents and combos, ICB984, cell-based, cisplatin or BGB combos, synergistic combos for chromothripsis tumors (AID 1671451; call rule not given here;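 also: cells exposed for 96 hours before readout; 0% = vehicle DMSO and 100% = killing by high DMSO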); details: ICB984 medulloblastoma cells, drug combinations, stronger effect = higher value
# [19] = growth inhibition, single agents and combos, HTB85, cell-based, BGB or cisplatin IC20 combos, synergistic combos for chromothripsis tumors (AID 1671453; in the data active = inhibition above about 80%;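 also: cells exposed for 96 hours before readout; 0% = vehicle DMSO and 100% = high DMSO killing control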); details: HTB85 osteosarcoma cells, drug combinations, stronger effect = higher value
# ATP-dependent translocase ABCB1 (Homo sapiens), sequence (P08183 whole entry, looked up): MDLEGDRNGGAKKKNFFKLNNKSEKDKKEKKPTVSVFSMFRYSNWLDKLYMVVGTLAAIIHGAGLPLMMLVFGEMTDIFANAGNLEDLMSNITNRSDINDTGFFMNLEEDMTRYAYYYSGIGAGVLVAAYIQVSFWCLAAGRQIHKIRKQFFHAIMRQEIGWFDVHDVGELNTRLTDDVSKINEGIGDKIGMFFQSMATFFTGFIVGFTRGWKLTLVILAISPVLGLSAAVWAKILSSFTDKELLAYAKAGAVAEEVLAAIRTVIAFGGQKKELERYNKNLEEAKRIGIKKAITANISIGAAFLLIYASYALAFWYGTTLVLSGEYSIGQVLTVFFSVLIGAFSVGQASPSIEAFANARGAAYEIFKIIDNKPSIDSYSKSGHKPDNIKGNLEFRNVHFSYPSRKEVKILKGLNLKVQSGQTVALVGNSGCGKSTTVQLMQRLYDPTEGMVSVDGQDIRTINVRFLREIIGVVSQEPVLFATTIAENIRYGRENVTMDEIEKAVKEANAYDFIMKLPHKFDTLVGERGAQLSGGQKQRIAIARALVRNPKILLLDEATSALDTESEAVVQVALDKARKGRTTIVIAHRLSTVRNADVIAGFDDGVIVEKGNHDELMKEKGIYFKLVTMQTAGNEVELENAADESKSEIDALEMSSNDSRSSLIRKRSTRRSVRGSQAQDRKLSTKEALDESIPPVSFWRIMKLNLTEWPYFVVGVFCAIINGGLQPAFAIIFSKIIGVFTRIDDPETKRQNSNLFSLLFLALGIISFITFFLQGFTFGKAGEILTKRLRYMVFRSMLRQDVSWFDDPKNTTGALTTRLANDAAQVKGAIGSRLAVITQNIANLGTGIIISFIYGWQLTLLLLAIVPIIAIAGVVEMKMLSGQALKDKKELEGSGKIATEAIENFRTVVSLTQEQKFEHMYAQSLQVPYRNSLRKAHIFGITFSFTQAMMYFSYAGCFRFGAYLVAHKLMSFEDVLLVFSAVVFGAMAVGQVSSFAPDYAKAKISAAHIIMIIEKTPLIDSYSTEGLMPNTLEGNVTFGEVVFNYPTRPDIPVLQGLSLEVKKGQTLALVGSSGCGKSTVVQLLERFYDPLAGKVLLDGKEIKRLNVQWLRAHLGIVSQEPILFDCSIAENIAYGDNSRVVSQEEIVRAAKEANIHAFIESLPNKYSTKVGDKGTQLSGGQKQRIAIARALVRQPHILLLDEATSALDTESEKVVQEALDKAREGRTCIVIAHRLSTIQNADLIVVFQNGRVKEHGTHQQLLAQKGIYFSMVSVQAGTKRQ
smiles,measurement,setting,value
CCS(=O)(=O)CCn1c([N+](=O)[O-])cnc1C,fluorescence slope change,[1],11.6% (inactive)
same,z-score,[2],-0.45 (inactive)
CN[C@@H]1[C@H](O)[C@H](NC)[C@H]2O[C@@]3(O)C(=O)C[C@@H](C)O[C@H]3O[C@@H]2[C@H]1O,fluorescence slope change,[1],67% (active)
same,inclusion score,[3],1.5
same,AC50,[4],4.69 µM (active)
same,AC50,[5],1.05 µM (active)
same,AC50,[6],0.332 µM (active)
same,AC50,[7],1.48 µM (active)
Cc1onc(-c2ccccc2)c1-c1ccc(S(N)(=O)=O)cc1,z-score,[2],0.865 (inactive)
same,outcome,[8],inactive
same,outcome,[9],inactive
same,outcome,[10],inactive
same,outcome,[11],inactive
same,outcome,[12],inactive
C[C@]12CCC(=O)C=C1CC[C@@H]1[C@@H]2[C@@H](O)C[C@@]2(C)[C@H]1CC[C@]2(O)C(=O)CO,period change,[13],-0.16 h (inactive)
same,inhibition,[14],-3% (inactive)
same,fluorescence ratio (interference),[15],1 (inactive)
same,outcome,[8],inactive
same,outcome,[5],inactive
same,outcome,[9],inactive
same,outcome,[10],inactive
same,outcome,[7],inactive
same,outcome,[11],inactive
same,outcome,[12],inactive
C[C@H](CCC(=O)O)[C@H]1CC[C@H]2[C@@H]3C(=O)C[C@@H]4CC(=O)CC[C@]4(C)[C@H]3CC(=O)[C@]12C,fluorescence slope change,[1],97.9% (active)
same,z-score,[2],-0.00555 (inactive)
OCCN1C[C@H](O)[C@@H](O)[C@H](O)[C@H]1CO,z-score,[2],-1.24 (inactive)
same,outcome,[8],inactive
same,outcome,[4],inactive
same,outcome,[5],inactive
same,outcome,[6],inactive
same,outcome,[10],inactive
same,outcome,[7],inactive
same,outcome,[11],inactive
same,outcome,[12],inactive
CC[C@H](C)C(=O)O[C@H]1C[C@H](O)C=C2C=C[C@H](C)[C@H](CC[C@@H](O)C[C@@H](O)CC(=O)O)[C@H]21,z-score,[2],0.492 (inactive)
same,AC50,[8],23.5 µM (active)
same,outcome,[4],inactive
same,outcome,[6],inactive
same,outcome,[9],inactive
same,outcome,[11],inactive
same,outcome,[12],inactive
CCCSc1ccc2nc(NC(=O)OC)[nH]c2c1,fluorescence slope change,[1],97.2% (active)
Cc1cccc(Nc2ccccc2C(=O)O)c1C,inclusion score,[3],1.5
CCCCCCCCCCC[C@@H](C[C@@H]1OC(=O)[C@H]1CCCCCC)OC(=O)[C@H](CC(C)C)NC=O,z-score,[2],-1.43 (inactive)
CC(C)C1CCC(C(=O)N[C@H](Cc2ccccc2)C(=O)O)CC1 (some centres not stated),z-score,[2],-0.458 (inactive)
same,outcome,[8],inactive
same,outcome,[4],inactive
same,outcome,[5],inactive
same,outcome,[6],inactive
same,outcome,[9],inactive
same,outcome,[10],inactive
same,outcome,[7],inactive
same,outcome,[11],inactive
same,outcome,[12],inactive
C[C@@H]1O[C@@H](OC[C@H]2O[C@@H](Oc3c(-c4ccc(O)c(O)c4)oc4cc(O)cc(O)c4c3=O)[C@H](O)[C@@H](O)[C@@H]2O)[C@H](O)[C@H](O)[C@H]1O,inclusion score,[3],2
same,z-score,[2],0.702 (inactive)
CN(C)c1ccc(O)c2c1C[C@H]1C[C@H]3[C@H](N(C)C)C(=O)C(C(N)=O)=C(O)[C@@]3(O)C(=O)C1=C2O,fluorescence slope change,[1],103% (active)
same,inclusion score,[3],0
same,outcome,[5],inactive
same,outcome,[7],inactive
same,outcome,[11],inactive
same,outcome,[12],inactive
Cc1ccc(O)c([C@H](CCN(C(C)C)C(C)C)c2ccccc2)c1,z-score,[2],-0.0447 (inactive)
COc1ccc([C@@H]2Sc3ccccc3N(CCN(C)C)C(=O)[C@@H]2OC(C)=O)cc1,fluorescence slope change,[1],71.5% (active)
same,period change,[13],0.035 h (inactive)
same,inhibition,[14],-1% (inactive)
same,fluorescence ratio (interference),[15],1.1 (inactive)
same,outcome,[8],inactive
same,outcome,[9],inactive
same,outcome,[10],inactive
same,outcome,[11],inactive
same,outcome,[12],inactive
Cn1c(=O)c2[nH]cnc2n(C)c1=O,fluorescence slope change,[1],7.6% (inactive) and 62.3% (active)
same,inclusion score,[3],1.5
same,period change,[13],0.14 h (inactive)
same,inhibition,[14],-2% (inactive)
same,fluorescence ratio (interference),[15],0.9 (inactive)
same,outcome,[8],inactive
same,outcome,[4],inactive
same,outcome,[5],inactive
same,outcome,[6],inactive
same,outcome,[9],inactive
same,outcome,[10],inactive
same,outcome,[7],inactive
same,outcome,[11],inactive
same,outcome,[12],inactive
same,inhibition,"[16]; at 0.5 µM, stronger effect = higher value",15.2% (inactive) and -21.4% (inactive) and -26.2% (inactive)
same,inhibition,"[16]; measured here: combination with BGB IC20, at 0.005 µM",-5.83% and -14.3% and -19.1%
same,inhibition,"[16]; measured here: combination with BGB IC40, at 0.005 µM",-32.6% and -34.3% and -25.4%
same,inhibition,"[16]; measured here: combination with BGB IC40, at 0.05 µM",-28.1% and -16.1% and -10.3%
same,inhibition,"[16]; measured here: combination with cisplatin, at 0.5 µM, stronger effect = higher value",57.5% and -49.4% and -30.2%
same,inhibition,"[16]; measured here: combination with cisplatin, at 5 µM, stronger effect = higher value",-12.8% and -12% and -12.6%
same,inhibition,"[17]; BGB combo, at 5 µM",-6.91% and -17% and -18.3%
same,inhibition,[17]; at 0.5 µM,1.38% (inactive) and 2.18% (inactive) and -18.5% (inactive)
same,inhibition,"[17]; cisplatin combo, at 5 µM",14.2% and 15.4% and -46.9%
same,inhibition,"[17]; measured here: with BGB IC20 combination, at 0.5 µM",4.11% and 8.06% and -21.1%
same,inhibition,"[17]; measured here: with cisplatin IC20 combination, at 0.5 µM",9.64% and 13.8% and 3.17%
same,inhibition,"[17]; single agent, at 5 µM",-10.4% and -21.4% and -26.1%
same,inhibition,"[18]; BGB IC20 combo, at 0.005 µM",-1.06% and -2.94% and -4.47%
same,inhibition,"[18]; BGB IC40 combo, at 0.005 µM",-42.4% and 6.67% and -13.1%
same,inhibition,"[18]; BGB IC40 combo, at 0.05 µM",-45.5% and -37.4% and -12%
same,inhibition,[18]; at 0.5 µM,-27.5% (inactive) and -16.4% (inactive) and -30.3% (inactive)
same,inhibition,"[18]; cisplatin combo, at 0.05 µM",-49.6% and -37.4% and -12%
same,inhibition,"[18]; cisplatin combo, at 0.5 µM",-29.5% and -23.4% and -59.1%
same,inhibition,"[18]; cisplatin combo, at 5 µM",-24.5% and 11.4% and -42.2%
same,inhibition,"[18]; measured here: 5 uM single agent, at 5 µM",-5.05% and -45.4% and 1.22%
same,inhibition,[19]; at 0.5 µM,4.06% (inactive) and -19.4% (inactive) and 3.27% (inactive)
same,inhibition,"[19]; measured here: with BGB IC20, at 0.5 µM",-3.78% and -35% and -47%
same,inhibition,"[19]; measured here: with BGB IC20, at 5 µM",-9.64% and -9.51% and -34.2%
same,inhibition,"[19]; measured here: with cisplatin IC20, at 0.5 µM",-5.37% and -29.8% and 44.7%
same,inhibition,"[19]; measured here: with cisplatin IC20, at 5 µM",-42.2% and 14.2% and 0.95%
same,inhibition,"[19]; single agent, at 5 µM",4.95% and 14.1% and 12.1%
O=C1[C@H](CC[C@H](O)c2ccc(F)cc2)[C@@H](c2ccc(O)cc2)N1c1ccc(F)cc1,z-score,[2],-0.399 (inactive)
same,outcome,[8],inactive
same,AC50,[10],20.9 µM (active)
same,outcome,[12],inactive
Nc1nc2ncc(CNc3ccc(C(=O)N[C@@H](CCC(=O)O)C(=O)O)cc3)nc2c(=O)[nH]1,fluorescence slope change,[1],5.4% (inactive)
same,inclusion score,[3],1.5
C[C@H]1C[C@@H]2[C@H]([C@@H](O)C[C@@]3(C)[C@H]2CC[C@]3(O)C(=O)CO)[C@@]2(C)C=CC(=O)C=C12,fluorescence slope change,[1],127% (active)
same,outcome,[8],inactive
same,outcome,[5],inactive
same,outcome,[9],inactive
same,outcome,[10],inactive
same,outcome,[11],inactive
same,outcome,[12],inactive
c1ccc(-c2ccc(C(c3ccccc3)n3ccnc3)cc2)cc1 (configuration not stated),z-score,[2],-0.348 (inactive)
CCCN(CCC)S(=O)(=O)c1ccc(C(=O)O)cc1,inclusion score,[3],2
COc1ccc2cc(CCC(C)=O)ccc2c1,inclusion score,[3],2
CC1=C(C(=O)O)N2C(=O)[C@@H](NC(=O)[C@H](N)c3ccccc3)[C@H]2SC1,fluorescence slope change,[1],94.6% (active)
same,outcome,[2],inactive
C[C@]12CCC(=O)C=C1CC[C@@H]1[C@@H]2C(=O)C[C@@]2(C)[C@H]1CC[C@]2(O)C(=O)CO,fluorescence slope change,[1],29.4% (inactive)
same,period change,[13],-0.215 h (inactive)
same,inhibition,[14],1% (inactive)
same,fluorescence ratio (interference),[15],1 (inactive)
same,z-score,[2],0.291 (inactive)
c1ccc2c(CC3=NCCN3)cccc2c1,inclusion score,[3],1.5
